{"source": "PubChem BioAssay (NCATS)", "note": "Unmarked numbers belong to inactive results. Calls come from the whole dose curve; as a rule, active = well fitted curve in the direction sought with a large enough effect; inconclusive = small, poorly fitted or top-dose-only effect, or effect the other way, or another doubt; inactive = no such curve, though single readings can be large or run the other way."}
{"assay": "qHTS for Inhibitors of Cell Surface uPA Generation: Validation Assay (AID 493164);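 note: RAW 264.7 macrophage cells exposed to compound for 18 h; 0% is about no effect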", "settings": "mouse cells, plasminogen activation; series mostly up to 38.3 µM; activity change: at the top concentration", "excerpt": "NIH Chemical Genomics Center [NCGC]\nNIH Molecular Libraries Probe Centers Network [MLPCN]\nAssay Submitter (PI): Thomas Bugge\nThe overall objective of this project is to perform a quantitative high throughput screen (qHTS) to identify novel compounds that inhibit the generation of cell surface urokinase activity. The urokinase plasminogen activator (uPA) is one of the two primary endogenous systems that mediate plasminogen activation into plasmin. Members of this system, including uPA and its receptor (uPAR), are overexpressed in several malignant tumors. This system plays a major role in adhesion, migration, invasion and metastasis of cancer cells. Small molecule inhibitors of the uPA system will serve as probes to understand the molecular mechanisms of the uPA cascade and better understanding the microenvironmental circumstances that facilitate the activation of plasminogen by uPA, and finally may provide novel candidate agents for anticancer drug therapy.\n[…] […] Upon inhibition of the uPA activation cascade, the subsequent cell surface uPA activity-dependent translocation of LF into the cytoplasm is inhibited. ATP-Lite is used to measure intracellular ATP concentrations, which remain increased if LF entry into the cytoplasm is inhibited. This validation assay was performed using a small set of validation compounds.\nuPA assay protocol summary:\nRAW 264.7 cells were maintained in DMEM medium (Invitrogen, Carlsbad, CA) at 37C under a humidified atmosphere containing 5% CO2 and 95% air. The medium contained 10% FBS, 1 mM sodium pyruvate and 50 U/ml penicillin/streptamycin (Invitrogen, Carlsbad, CA). All compounds were screened as 7-point titration from 2.45 nM to 38.3 uM final concentration. The assay was performed in 1536-well format plate as follows:\n1.Dispensing RAW 264.7 cells into 1536-well, white walled tissue culture plates at a density of 4000 cells/well (4 uL).\n2.Incubation at 37 C in a 5% CO2 incubator overnight.\n3.Serially diluting compounds (1:5 serial dilution; 0.0024 uM to […] final concentration) in 23 nl DMSO.\n5.Incubating the compound and reagent-treated plates for 18 hours at 37 C in a 5% CO2 incubator.\n6.Adding ATP-Lite (3 ul).\n7.Reading plates by ViewLux with an exposure length of 5 seconds.", "units": {"activity change": "%"}}
{"smiles": "NC(=O)c1ccc(OCC(O)CN2CC=C(c3ccc(F)cc3)CC2)cc1", "note": "(stereo not given)", "activity change": -0.521}
{"smiles": "NNC(N)=O", "activity change": -1.73}
{"smiles": "CCCN(CCC)C1CCc2cccc(O)c2C1", "note": "(stereo not given)", "activity change": -0.867}
{"smiles": "CN(C(=O)Cc1ccc(Cl)c(Cl)c1)C(CN1CCCC1)c1cccc(OCC(=O)O)c1", "note": "(stereo not given)", "activity change": -0.701}
{"smiles": "N[C@@]1(C(=O)O)CC[C@@H](C(=O)O)C1", "activity change": -1.26}
{"smiles": "NCCCP(=O)(O)O", "activity change": 0.576}
{"smiles": "NC(=O)COc1c(F)cc(SCCNS(=O)(=O)c2ccccc2)cc1F", "activity change": 2}
{"smiles": "CO[C@H]1CC=C2CCN3CCC4=C(CC(=O)OC4)[C@]23C1", "activity change": -0.352}
{"smiles": "C[N+]1(C)CCN(c2ccccc2)CC1", "activity change": 0.448}
{"smiles": "C[N+]1(C)CCOC(O)(c2ccc(-c3ccc(C4(O)C[N+](C)(C)CCO4)cc3)cc2)C1", "note": "(stereo not given)", "activity change": 0.568}
{"smiles": "CCOC(=O)c1ncn2c1[C@@H]1CCCN1C(=O)c1cc(OC)ccc1-2", "activity change": 0.83}
{"smiles": "O=C1CC[C@@]2(O)C3Cc4ccc(O)c5c4C2(CCN3CC2CC2)[C@H]1O5", "note": "(stereo not given in full)", "activity change": -1.3}
{"smiles": "C[N+]1(C)CCc2cc3c(cc2[C@H]1[C@@H]1OC(=O)c2c1ccc1c2OCO1)OCO3", "activity change": -0.813}
{"smiles": "CN1CCc2cccc(Cl)c2CC1", "activity change": -1.28}
{"smiles": "NC(CCCCCP(=O)(O)O)C(=O)O", "note": "(stereo not given)", "activity change": -0.137}
{"smiles": "OCc1cnc[nH]1", "activity change": -0.0691}
{"smiles": "c1ccc2c(c1)[I+]c1ccccc1-2", "activity change": 1.75}
{"smiles": "C/C(O)=C(\\C#N)C(=O)Nc1cc(Br)ccc1Br", "activity change": 1.36}
{"smiles": "CCCCCCC(C)(C)c1ccc([C@@H]2C[C@H](O)CC[C@H]2CCCO)c(O)c1", "activity change": 0.674}
{"smiles": "c1ccc2c(N3CCNCC3)cccc2c1", "activity change": 0.19}
{"smiles": "C=CCN1CC[C@]23c4c5ccc(O)c4O[C@H]2/C(=N/NC(=O)c2ccccc2)CC[C@@]3(O)[C@H]1C5", "activity change": 0.0424}
{"smiles": "CC(Cc1ccc(OCC(=O)O)cc1)NCC(O)c1cccc(Cl)c1", "note": "(stereo not given)", "activity change": -1.05}
{"smiles": "NC(N)=NOCC[C@H](N)C(=O)O", "activity change": 1.06}
{"smiles": "CC(N)[C@H](O)c1ccc(O)c(O)c1", "note": "(stereo not given in full)", "activity change": 1.45}
{"smiles": "NC(=O)CI", "activity change": 0.526}
{"smiles": "CN(N=O)c1ccc(O)c(O)c1", "activity change": 0.589}
{"smiles": "CCCN(CCC)CCc1c[nH]c2ccc(C(N)=O)cc12", "activity change": -1.11}
{"smiles": "CCNC(=O)[C@H]1O[C@@H](n2cnc3c(N)ncnc32)[C@H](O)[C@@H]1O", "activity change": -0.104}
{"smiles": "C=CCN1CC[C@]23c4c5ccc(O)c4O[C@@H]2/C(=N/N=C2\\CC[C@@]4(O)C6Cc7ccc(O)c8c7[C@@]4(CCN6CC=C)[C@@H]2O8)CC[C@@]3(O)C1C5", "activity change": 3.1}
{"smiles": "O=[N+]([O-])c1ccc2nc(N3CCNCC3)ccc2c1", "activity change": -0.905}
{"smiles": "O=[N+]([O-])c1cc(O)c(O)c([N+](=O)[O-])c1", "activity change": 0.829}
{"smiles": "CC(N)Cc1c[nH]c2ccc(OCc3cccs3)cc12", "note": "(stereo not given)", "activity change": -1.44}
{"smiles": "C[Se]C[C@H](N)C(=O)O", "activity change": 1.78}
{"smiles": "CC(N)Cc1c[nH]c2ccc(O)cc12", "note": "(stereo not given)", "activity change": -0.98}
{"smiles": "CCCN(CCC)CCc1ccc(O)c(O)c1", "activity change": -0.447}
{"smiles": "C#CCN[C@H](C)Cc1ccccc1", "activity change": -0.947}
{"smiles": "C[N+](C)(C)CC#CCOC(=O)Nc1cccc(Cl)c1", "activity change": -0.5}
{"smiles": "O=c1c2ccccc2[se]n1-c1ccccc1", "activity change": 1.53}
{"smiles": "N#CCCN", "activity change": -1.43}
{"smiles": "CCCN1CCC[C@@H](c2cccc(O)c2)C1", "activity change": -1.02}
